Reference: PubChem BioAssay
Calls of active or inactive are those of the source.

biological target: NADPH oxidase 4 (Homo sapiens) (UniProt Q9NPH5); test: NOX4-dependent H2O2 signal modulators, primary screen, NOX inhibitor project, cell-based, HEK293-NOX4, tetracycline-induced, Amplex Red fluorescence (AID 1160); conditions: 45 min, higher = more signal, called active from +8 up or from −8 down
Sequence (Q9NPH5 whole entry, looked up): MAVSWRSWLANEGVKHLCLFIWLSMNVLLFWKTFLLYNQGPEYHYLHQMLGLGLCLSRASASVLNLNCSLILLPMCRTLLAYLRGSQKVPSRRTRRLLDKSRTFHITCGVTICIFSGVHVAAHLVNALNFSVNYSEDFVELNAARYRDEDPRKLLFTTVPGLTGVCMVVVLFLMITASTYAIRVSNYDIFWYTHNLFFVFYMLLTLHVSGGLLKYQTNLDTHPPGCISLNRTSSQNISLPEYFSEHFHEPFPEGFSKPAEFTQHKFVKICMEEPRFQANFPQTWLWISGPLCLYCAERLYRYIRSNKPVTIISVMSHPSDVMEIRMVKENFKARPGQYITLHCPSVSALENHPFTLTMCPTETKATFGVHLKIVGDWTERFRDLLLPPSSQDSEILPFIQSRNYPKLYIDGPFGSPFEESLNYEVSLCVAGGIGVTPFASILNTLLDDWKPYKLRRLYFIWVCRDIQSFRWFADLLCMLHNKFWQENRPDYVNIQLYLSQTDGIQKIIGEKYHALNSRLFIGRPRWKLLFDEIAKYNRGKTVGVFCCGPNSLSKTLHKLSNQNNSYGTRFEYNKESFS

Row | Structure (SMILES) | z-score
1 | C=CCN1C(=O)[C@]2(O[C@H](CCO)[C@@H]([Si](C)(C)c3ccc(OC)cc3)[C@@H]2C)c2cc(N3C(=O)COc4ccccc43)ccc21 | 0.0613 (inactive)
2 | COCCCNC(=O)[C@@]1(c2ccc([N+](=O)[O-])cc2)CC(=O)N(CC23CC4CC(CC(C4)C2)C3)[C@@H]1c1ccc(CO)cc1I | -1.02 (inactive)
3 | CC(C)OC(=O)CC(=O)CC(O)c1ccc([N+](=O)[O-])cc1 (stereo not drawn) | 0.66 (inactive)
4 | CCOC(=O)C1=CCC(c2ccco2)N(S(=O)(=O)c2ccc(C)cc2)C1 (stereo not drawn) | -1.26 (inactive)
5 | [N-]=[N+]=Nc1ccccc1[C@@H]1OC(c2ccc(OCCCO)cc2)=N[C@]1(Cc1ccccc1)C(=O)NCc1ccccc1 | 1.15 (inactive)
6 | [N-]=[N+]=NCc1ccccc1C[C@@]1(C(=O)N2CCCCC2)N=C(c2ccc(OCCCO)cc2)O[C@@H]1c1ccccc1CN=[N+]=[N-] | -0.467 (inactive)
7 | O=C1C2C=CC(C(O)c3ccc(I)cc3)N(Nc3ccccc3)C2C(=O)N1c1ccccc1 (stereo not drawn) | -3.86 (inactive)
8 | CC(C)C(=C=CC[C@@H](O)c1cccc(OCCO)c1)C[C@@H](O)c1ccccn1 | -0.666 (inactive)
9 | COC(=O)[C@@]1(Cc2ccccc2CN=[N+]=[N-])N=C(c2ccc(OCCCO)cc2)O[C@H]1c1ccccc1 | -0.348 (inactive)
10 | CCOC(=O)C[C@H]1[C@H](OC(=O)c2cc3ccccc3oc2=O)[C@@H](NC(=O)c2ccc3ccccc3c2)c2cc(OCCCO)ccc2N1C(=O)Cc1ccc(OC)cc1 | 1.01 (inactive)
11 | COC(=O)[C@@]1(Cc2ccc(OC)cc2)[C@H]2c3cc(C(=O)N4CCCC4)n(Cc4cc(C)n(C)n4)c3C[C@H]2CN1C(=O)c1ccccc1 | -0.134 (inactive)
12 | C=C(CCCC)C(=O)CC[C@H](OC(C)=O)c1ccc(OCCO)cc1 | -1.5 (inactive)
13 | COc1ccc(C(=O)Nc2cccc(CN3C(=O)[C@]4(O[C@H](CCn5cc([C@H](O)c6ccccc6)nn5)[C@@H]([Si](C)(C)c5ccc(OC)cc5)[C@@H]4C)c4ccccc43)c2)cc1 | 0.245 (inactive)
14 | COCCOC(=O)N1C(=O)[C@@]2(c3cc(C#CC4=CCCCC4)ccc31)[C@H](C(=O)N1CCCCCCC1)[C@H]1C(=O)O[C@H](c3ccccc3)[C@H](c3ccccc3)N1[C@@H]2c1ccc(OCCO)cc1 | 0.567 (inactive)
15 | C=C(CCCC)/C(=C/C[C@H](OC(C)=O)c1ccc(OCCO)cc1)c1cc(C(=O)OC)ccc1OC | -0.759 (inactive)
16 | COc1ccc([Si](C)(C)[C@H]2[C@H](CC(=O)N3CCC[C@H]3CO)O[C@@]3(C(=O)N(Cc4ccc(N5CCC5=O)cc4)c4ccccc43)[C@@H]2C)cc1 | 1.63 (inactive)
17 | [N-]=[N+]=NCc1ccccc1[C@@H]1OC(c2ccc(OCCCO)cc2)=N[C@]1(Cc1ccccc1N=[N+]=[N-])C(=O)NCCN1CCOCC1 | -0.406 (inactive)
18 | O=C1C[C@@](C(=O)NCC(F)(F)F)(c2ccc([N+](=O)[O-])cc2)[C@@H](c2ccc(CO)cc2)N1CC12CC3CC(CC(C3)C1)C2 | -3.52 (inactive)

biological target: NADPH oxidase 5 (Homo sapiens) (UniProt Q96PH1); test: NOX5-dependent H2O2 signal modulators, primary screen, NOX inhibitor project, cell-based, HEK293-NOX5, Amplex Red fluorescence (AID 1161); conditions: HEK293-NOX5, ionomycin, 45 min, higher = more signal
Sequence (Q96PH1 whole entry, looked up): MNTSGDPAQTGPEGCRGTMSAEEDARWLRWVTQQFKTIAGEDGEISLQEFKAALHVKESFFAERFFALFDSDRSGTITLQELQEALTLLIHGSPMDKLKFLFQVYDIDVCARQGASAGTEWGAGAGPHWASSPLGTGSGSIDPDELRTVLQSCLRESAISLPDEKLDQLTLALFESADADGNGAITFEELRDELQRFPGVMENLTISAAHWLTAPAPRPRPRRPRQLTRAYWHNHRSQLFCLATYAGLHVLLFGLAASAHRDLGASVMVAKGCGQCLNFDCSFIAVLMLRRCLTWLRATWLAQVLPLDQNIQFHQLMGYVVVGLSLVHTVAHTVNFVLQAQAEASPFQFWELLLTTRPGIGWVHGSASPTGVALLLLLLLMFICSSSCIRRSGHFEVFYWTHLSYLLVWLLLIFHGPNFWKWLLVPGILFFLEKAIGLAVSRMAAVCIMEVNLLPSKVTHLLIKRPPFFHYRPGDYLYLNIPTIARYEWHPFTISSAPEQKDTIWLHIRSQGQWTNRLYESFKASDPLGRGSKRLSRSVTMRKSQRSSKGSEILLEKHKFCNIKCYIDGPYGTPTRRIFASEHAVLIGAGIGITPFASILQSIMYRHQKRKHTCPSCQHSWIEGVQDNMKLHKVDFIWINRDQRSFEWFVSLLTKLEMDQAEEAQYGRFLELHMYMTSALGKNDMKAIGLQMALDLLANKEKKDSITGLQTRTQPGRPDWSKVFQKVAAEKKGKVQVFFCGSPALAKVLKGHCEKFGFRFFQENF

Row | Structure (SMILES) | z-score
19 | C=CCC(OC(C)=O)[C@@H]1[C@@H](N(Cc2cc3ccccc3o2)C(=O)c2ccc(-c3ccccc3)cc2)c2cc(OCCCO)ccc2N1C(=O)Cc1ccc(OC)cc1 (stereo partly drawn) | 1.09
20 | COCC(=C=CC[C@@H](O)c1ccc(OCCO)cc1)CCO | -0.727
21 | CC(C)(C)OC(=O)CC[C@]12N=C(c3ccc(OCCCO)cc3)O[C@H]1c1ccccc1N(Cc1ccccc1)C2=O | -1.71
22 | O=C1OCCC/C=C\[C@H]2OC34C=CCN(c5ccc6ccccc6c5)C(=O)[C@H]3N(CCCO)C(=O)[C@@H]4C12 (stereo partly drawn) | 2.53
23 | C=C/C=C/[C@@H]1C(=C)CN([C@@H](Cc2ccccc2)C(=O)OC)[C@H]1[C@@H](O)Cc1ccccc1 | 0.568
24 | O=C1NC(=O)C2C1C=CC(C(O)c1ccccn1)N2Nc1ccc(Cl)cc1Cl (stereo not drawn) | -3.38
25 | CC(C)C[C@@H]1NC(=O)CNC(=O)[C@@]23C(=O)N[C@@H](Cc4ccccc4)C2[C@H](C)[C@@]2(C)O[C@H]2C3/C=C/C/C=C\CNC1=O (stereo partly drawn) | 0.149
26 | CCOC(=O)C1=C[C@@H](c2ccccc2)N(S(=O)(=O)c2ccc(C)cc2)[C@H]1c1ccccc1 | 0.565
27 | [N-]=[N+]=NCc1ccccc1C[C@]1(C(=O)N2CCOCC2)COC(c2ccc(OCCCO)cc2)=N1 | -3.14
28 | COCCOC(=O)N1C(=O)[C@@]2(c3cc(C#Cc4ccc(OC)cc4)ccc31)[C@H](C(=O)NC[C@H](O)c1ccccc1)[C@H]1C(=O)O[C@H](c3ccccc3)[C@H](c3ccccc3)N1[C@@H]2c1ccc(OCCO)cc1 | -2.61
29 | COCCOC(=O)N1C(=O)[C@@]2(c3cc(C#CCC(C(=O)OC)C(=O)OC)ccc31)[C@H](c1ccc(OCCO)cc1)N1[C@H](c3ccccc3)[C@H](c3ccccc3)OC(=O)[C@H]1[C@@H]2C(=O)Nc1nc2ccccc2s1 | 0.93
30 | COCCOC(=O)N1C(=O)[C@@]2(c3cc(C#CCNC(N)=O)ccc31)[C@H](c1ccc(O)cc1)N1[C@H](c3ccccc3)[C@H](c3ccccc3)OC(=O)[C@H]1[C@@H]2C(=O)N1CCN(c2ncccn2)CC1 | 1.13
31 | COc1cc(C(O)C2C=CC3C(=O)N(Cc4ccccc4)C(=O)C3N2n2cnnc2)cc(OC)c1OC (stereo not drawn) | -0.665
32 | CCCCC=C[C@@H](NC(=O)c1ccccc1)c1ccccc1 | -2.28
33 | COc1ccc([Si](C)(C)[C@@H]2[C@@H](CC(=O)N3Cc4ccccc4C[C@H]3CO)O[C@]3(C(=O)N(c4ccccc4)c4ccccc43)[C@H]2C)cc1 | 0.544
34 | CCOC(=O)C1=CCC(c2ccccc2)N(S(=O)(=O)c2ccc([N+](=O)[O-])cc2)C1 (stereo not drawn) | -0.023
35 | [N-]=[N+]=NCc1ccccc1[C@@H]1OC(c2ccc(OCCCO)cc2)=N[C@]1(Cc1ccccc1N=[N+]=[N-])C(=O)N1CCCCC1 | 1.17
36 | C=CCN1C(=O)[C@]2(O[C@H](CCO)[C@@H]([Si](C)(C)c3ccc(OC)cc3)[C@@H]2C)c2cc(N3C(=O)COc4ccccc43)ccc21 | -1.94

Row | Structure (SMILES) | z-score
37 | COCCCNC(=O)[C@@]1(c2ccc([N+](=O)[O-])cc2)CC(=O)N(CC23CC4CC(CC(C4)C2)C3)[C@@H]1c1ccc(CO)cc1I | -0.233
38 | CC(C)OC(=O)CC(=O)CC(O)c1ccc([N+](=O)[O-])cc1 (stereo not drawn) | 0.39
39 | CCOC(=O)C1=CCC(c2ccco2)N(S(=O)(=O)c2ccc(C)cc2)C1 (stereo not drawn) | 0.758
40 | [N-]=[N+]=Nc1ccccc1[C@@H]1OC(c2ccc(OCCCO)cc2)=N[C@]1(Cc1ccccc1)C(=O)NCc1ccccc1 | 0.377
41 | [N-]=[N+]=NCc1ccccc1C[C@@]1(C(=O)N2CCCCC2)N=C(c2ccc(OCCCO)cc2)O[C@@H]1c1ccccc1CN=[N+]=[N-] | -0.859
42 | O=C1C2C=CC(C(O)c3ccc(I)cc3)N(Nc3ccccc3)C2C(=O)N1c1ccccc1 (stereo not drawn) | -2.54
43 | CC(C)C(=C=CC[C@@H](O)c1cccc(OCCO)c1)C[C@@H](O)c1ccccn1 | -1.45
44 | COC(=O)[C@@]1(Cc2ccccc2CN=[N+]=[N-])N=C(c2ccc(OCCCO)cc2)O[C@H]1c1ccccc1 | -2.48
45 | CCOC(=O)C[C@H]1[C@H](OC(=O)c2cc3ccccc3oc2=O)[C@@H](NC(=O)c2ccc3ccccc3c2)c2cc(OCCCO)ccc2N1C(=O)Cc1ccc(OC)cc1 | 1.94
46 | COC(=O)[C@@]1(Cc2ccc(OC)cc2)[C@H]2c3cc(C(=O)N4CCCC4)n(Cc4cc(C)n(C)n4)c3C[C@H]2CN1C(=O)c1ccccc1 | -2.8
47 | C=C(CCCC)C(=O)CC[C@H](OC(C)=O)c1ccc(OCCO)cc1 | -3.11
48 | COc1ccc(C(=O)Nc2cccc(CN3C(=O)[C@]4(O[C@H](CCn5cc([C@H](O)c6ccccc6)nn5)[C@@H]([Si](C)(C)c5ccc(OC)cc5)[C@@H]4C)c4ccccc43)c2)cc1 | -0.305
49 | COCCOC(=O)N1C(=O)[C@@]2(c3cc(C#CC4=CCCCC4)ccc31)[C@H](C(=O)N1CCCCCCC1)[C@H]1C(=O)O[C@H](c3ccccc3)[C@H](c3ccccc3)N1[C@@H]2c1ccc(OCCO)cc1 | -0.934
50 | C=C(CCCC)/C(=C/C[C@H](OC(C)=O)c1ccc(OCCO)cc1)c1cc(C(=O)OC)ccc1OC | -1.56
51 | COc1ccc([Si](C)(C)[C@H]2[C@H](CC(=O)N3CCC[C@H]3CO)O[C@@]3(C(=O)N(Cc4ccc(N5CCC5=O)cc4)c4ccccc43)[C@@H]2C)cc1 | 4.56
52 | [N-]=[N+]=NCc1ccccc1[C@@H]1OC(c2ccc(OCCCO)cc2)=N[C@]1(Cc1ccccc1N=[N+]=[N-])C(=O)NCCN1CCOCC1 | -1
53 | O=C1C[C@@](C(=O)NCC(F)(F)F)(c2ccc([N+](=O)[O-])cc2)[C@@H](c2ccc(CO)cc2)N1CC12CC3CC(CC(C3)C1)C2 | -5.17
